The supplement of paper PMC11732987, “Enantioselective OTUD7B fragment discovery through chemoproteomics screening and high-throughput optimisation” (Communications Chemistry, 2025)

Key:
Test in all cases: log2 ratio of Biotin-Ahx-Ub-VS probe labelling (fragment/DMSO); higher = less target engagement (more negative = stronger competition), active = hit call of the paper (q ≤ 0.05, log2 ratio ≤ -1)
Conditions in all cases: compound concentration: 200 uM; treatment time: 3 h
USP19 = target: T1, USP19 (UniProt O94966)
T1 sequence (whole entry): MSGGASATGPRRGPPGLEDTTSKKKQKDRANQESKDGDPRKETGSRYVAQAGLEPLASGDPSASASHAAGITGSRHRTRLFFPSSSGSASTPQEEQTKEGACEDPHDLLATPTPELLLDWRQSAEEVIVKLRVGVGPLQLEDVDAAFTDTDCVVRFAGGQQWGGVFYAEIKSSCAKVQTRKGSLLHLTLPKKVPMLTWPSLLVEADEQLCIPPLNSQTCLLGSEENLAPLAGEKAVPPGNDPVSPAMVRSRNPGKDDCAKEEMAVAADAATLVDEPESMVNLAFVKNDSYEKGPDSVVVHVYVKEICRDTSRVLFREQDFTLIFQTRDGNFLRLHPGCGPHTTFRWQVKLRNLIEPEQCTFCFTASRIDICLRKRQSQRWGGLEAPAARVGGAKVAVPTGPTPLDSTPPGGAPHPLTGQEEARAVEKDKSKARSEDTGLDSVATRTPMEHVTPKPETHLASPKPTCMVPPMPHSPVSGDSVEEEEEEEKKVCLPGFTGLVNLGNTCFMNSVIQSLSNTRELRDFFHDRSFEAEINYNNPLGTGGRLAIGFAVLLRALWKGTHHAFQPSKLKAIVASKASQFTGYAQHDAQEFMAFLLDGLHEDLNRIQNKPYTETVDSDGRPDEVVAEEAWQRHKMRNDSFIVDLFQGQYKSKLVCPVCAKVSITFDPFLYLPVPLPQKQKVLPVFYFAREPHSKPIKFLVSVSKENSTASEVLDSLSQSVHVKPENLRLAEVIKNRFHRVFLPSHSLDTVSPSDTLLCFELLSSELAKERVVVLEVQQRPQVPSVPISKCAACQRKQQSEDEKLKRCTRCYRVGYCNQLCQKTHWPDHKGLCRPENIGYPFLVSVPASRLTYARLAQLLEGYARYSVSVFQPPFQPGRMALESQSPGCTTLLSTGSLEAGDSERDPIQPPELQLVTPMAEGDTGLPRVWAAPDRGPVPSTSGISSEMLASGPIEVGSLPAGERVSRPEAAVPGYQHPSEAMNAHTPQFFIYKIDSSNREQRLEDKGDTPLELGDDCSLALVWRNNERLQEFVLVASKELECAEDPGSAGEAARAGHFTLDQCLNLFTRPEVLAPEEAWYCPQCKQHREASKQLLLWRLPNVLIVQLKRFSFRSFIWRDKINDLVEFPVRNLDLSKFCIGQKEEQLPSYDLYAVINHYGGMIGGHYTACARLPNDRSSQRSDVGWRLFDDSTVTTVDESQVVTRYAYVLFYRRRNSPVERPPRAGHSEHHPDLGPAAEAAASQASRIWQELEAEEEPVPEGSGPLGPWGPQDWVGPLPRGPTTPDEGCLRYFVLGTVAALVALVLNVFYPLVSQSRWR
How it was run: (§1)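 Fragment (200 µM) or vehicle was incubated for 3 h with triplicate HEK293T lysate samples of 495 µg, which were then treated with Biotin-Ahx-Ub-VS at 0.5 µM final for 1 h. Labelled DUBs were enriched on NeutrAvidin, digested with LysC and trypsin, and analysed by diaPASEF LC-MS/MS. Values are average log2 fragment/vehicle ratios from an unpaired t-test on global-median-normalised Spectronaut label-free quantities, using proteins with ≥2 unique peptides.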

USP22 = target: T2, USP22 (UniProt Q9UPT9)
T2 sequence (whole entry): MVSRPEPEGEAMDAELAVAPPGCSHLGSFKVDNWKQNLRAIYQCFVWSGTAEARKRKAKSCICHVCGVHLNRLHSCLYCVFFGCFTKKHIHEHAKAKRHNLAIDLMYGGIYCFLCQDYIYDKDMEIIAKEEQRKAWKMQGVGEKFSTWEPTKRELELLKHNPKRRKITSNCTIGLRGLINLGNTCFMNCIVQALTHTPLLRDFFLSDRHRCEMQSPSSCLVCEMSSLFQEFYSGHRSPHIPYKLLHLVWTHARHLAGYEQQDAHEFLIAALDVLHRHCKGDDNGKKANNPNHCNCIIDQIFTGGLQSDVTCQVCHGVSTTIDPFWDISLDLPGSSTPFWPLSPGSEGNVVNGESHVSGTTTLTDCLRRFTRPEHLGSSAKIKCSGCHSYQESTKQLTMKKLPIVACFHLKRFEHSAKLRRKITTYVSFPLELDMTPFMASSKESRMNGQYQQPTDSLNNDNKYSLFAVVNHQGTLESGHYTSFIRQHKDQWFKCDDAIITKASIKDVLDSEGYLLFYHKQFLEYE
How it was run: as §1

USP24 = USP24 (UniProt Q9UPU5)
USP24, sequence (Q9UPU5 whole entry): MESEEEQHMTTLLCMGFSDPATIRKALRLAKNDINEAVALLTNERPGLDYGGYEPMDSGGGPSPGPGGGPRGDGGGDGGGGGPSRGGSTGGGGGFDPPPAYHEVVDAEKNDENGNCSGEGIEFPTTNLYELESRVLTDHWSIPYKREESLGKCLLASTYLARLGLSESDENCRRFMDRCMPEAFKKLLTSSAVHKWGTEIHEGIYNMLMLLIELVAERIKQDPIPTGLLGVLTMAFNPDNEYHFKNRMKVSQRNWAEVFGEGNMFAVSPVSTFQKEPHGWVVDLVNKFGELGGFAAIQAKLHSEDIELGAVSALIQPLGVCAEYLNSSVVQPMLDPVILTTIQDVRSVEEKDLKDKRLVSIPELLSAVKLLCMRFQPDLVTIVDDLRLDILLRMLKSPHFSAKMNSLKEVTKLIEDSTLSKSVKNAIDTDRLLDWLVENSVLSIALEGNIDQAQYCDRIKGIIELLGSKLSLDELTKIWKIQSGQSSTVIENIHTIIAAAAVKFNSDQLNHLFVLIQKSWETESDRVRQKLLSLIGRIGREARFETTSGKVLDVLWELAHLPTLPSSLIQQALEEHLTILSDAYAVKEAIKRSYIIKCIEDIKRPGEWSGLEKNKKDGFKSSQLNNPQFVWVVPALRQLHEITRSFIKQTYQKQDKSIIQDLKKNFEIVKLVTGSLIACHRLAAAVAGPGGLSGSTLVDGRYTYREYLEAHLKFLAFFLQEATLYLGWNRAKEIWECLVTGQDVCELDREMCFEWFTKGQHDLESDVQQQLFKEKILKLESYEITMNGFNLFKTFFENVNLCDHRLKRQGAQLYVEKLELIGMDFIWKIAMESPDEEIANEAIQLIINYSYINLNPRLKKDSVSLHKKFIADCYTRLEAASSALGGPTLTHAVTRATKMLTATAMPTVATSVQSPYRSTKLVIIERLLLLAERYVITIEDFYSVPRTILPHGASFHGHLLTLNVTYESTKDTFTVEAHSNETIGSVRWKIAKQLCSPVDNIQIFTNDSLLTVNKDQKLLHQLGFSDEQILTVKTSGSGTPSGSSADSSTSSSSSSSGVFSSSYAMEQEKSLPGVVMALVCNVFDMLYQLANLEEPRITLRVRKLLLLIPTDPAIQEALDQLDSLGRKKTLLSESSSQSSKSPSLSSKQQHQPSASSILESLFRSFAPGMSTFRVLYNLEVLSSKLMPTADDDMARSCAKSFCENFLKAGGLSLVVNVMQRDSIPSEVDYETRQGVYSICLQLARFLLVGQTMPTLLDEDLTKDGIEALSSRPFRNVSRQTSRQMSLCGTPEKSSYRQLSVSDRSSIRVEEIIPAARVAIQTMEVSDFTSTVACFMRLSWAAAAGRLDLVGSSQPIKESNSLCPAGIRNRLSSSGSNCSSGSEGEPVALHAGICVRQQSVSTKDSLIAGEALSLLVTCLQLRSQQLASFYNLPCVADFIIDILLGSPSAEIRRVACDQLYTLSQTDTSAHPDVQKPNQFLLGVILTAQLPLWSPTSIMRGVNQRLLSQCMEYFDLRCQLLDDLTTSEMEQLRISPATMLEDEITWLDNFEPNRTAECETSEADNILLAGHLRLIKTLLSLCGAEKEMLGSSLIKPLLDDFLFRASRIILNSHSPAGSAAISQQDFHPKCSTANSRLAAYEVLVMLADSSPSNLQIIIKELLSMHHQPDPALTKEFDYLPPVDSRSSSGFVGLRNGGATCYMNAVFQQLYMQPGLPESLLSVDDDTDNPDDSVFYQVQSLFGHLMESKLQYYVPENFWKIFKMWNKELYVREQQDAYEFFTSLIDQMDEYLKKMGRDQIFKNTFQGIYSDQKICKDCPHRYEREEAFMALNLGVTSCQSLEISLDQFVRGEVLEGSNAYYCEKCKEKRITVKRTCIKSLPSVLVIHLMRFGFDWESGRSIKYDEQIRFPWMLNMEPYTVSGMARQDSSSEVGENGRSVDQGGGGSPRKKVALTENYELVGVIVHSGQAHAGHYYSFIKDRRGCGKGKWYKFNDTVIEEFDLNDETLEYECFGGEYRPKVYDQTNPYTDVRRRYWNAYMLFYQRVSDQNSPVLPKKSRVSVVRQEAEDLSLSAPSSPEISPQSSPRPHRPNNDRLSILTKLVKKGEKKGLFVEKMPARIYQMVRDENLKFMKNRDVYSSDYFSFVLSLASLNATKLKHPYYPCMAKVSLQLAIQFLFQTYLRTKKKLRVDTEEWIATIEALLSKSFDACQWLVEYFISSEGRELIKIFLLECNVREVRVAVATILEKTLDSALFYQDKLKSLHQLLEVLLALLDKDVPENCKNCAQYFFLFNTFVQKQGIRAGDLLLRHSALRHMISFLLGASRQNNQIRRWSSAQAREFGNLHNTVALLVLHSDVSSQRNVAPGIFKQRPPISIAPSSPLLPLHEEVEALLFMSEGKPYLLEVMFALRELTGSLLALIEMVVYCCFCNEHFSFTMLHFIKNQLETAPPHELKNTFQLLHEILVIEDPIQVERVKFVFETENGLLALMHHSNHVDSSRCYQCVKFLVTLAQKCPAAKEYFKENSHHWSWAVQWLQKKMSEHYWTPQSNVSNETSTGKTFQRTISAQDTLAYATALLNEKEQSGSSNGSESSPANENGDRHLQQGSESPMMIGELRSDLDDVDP
How it was run: as §1

USP25 = target: T3, USP25 (UniProt Q9UHP3)
T3 sequence (whole entry): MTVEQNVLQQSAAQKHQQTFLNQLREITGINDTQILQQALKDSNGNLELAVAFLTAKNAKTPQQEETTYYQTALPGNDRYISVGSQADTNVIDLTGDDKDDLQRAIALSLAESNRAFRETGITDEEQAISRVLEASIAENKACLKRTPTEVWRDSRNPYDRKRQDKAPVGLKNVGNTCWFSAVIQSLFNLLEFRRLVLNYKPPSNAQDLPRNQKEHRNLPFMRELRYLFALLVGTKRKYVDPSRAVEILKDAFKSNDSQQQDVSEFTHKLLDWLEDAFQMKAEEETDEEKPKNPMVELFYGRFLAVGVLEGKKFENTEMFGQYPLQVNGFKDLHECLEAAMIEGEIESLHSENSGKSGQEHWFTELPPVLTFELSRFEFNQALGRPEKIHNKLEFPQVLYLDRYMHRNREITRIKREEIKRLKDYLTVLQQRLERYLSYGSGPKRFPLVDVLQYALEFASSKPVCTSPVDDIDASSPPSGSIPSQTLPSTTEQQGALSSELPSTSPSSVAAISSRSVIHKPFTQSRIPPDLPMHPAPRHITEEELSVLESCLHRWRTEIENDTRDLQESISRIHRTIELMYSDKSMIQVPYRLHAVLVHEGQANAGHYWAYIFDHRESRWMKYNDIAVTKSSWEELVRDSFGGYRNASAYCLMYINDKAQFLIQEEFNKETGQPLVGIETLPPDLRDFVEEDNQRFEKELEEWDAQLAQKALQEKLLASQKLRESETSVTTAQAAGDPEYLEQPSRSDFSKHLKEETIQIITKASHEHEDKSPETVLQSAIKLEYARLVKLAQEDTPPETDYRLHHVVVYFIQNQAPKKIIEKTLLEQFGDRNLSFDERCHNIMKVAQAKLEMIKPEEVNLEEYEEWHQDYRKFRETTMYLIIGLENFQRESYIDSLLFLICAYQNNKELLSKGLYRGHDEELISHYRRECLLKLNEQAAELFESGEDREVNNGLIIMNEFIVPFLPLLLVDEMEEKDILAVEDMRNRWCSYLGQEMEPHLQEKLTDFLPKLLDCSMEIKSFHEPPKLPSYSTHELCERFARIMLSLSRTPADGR
How it was run: as §1

USP28 = target: T4, USP28 (UniProt Q96RU2)
T4 sequence (whole entry): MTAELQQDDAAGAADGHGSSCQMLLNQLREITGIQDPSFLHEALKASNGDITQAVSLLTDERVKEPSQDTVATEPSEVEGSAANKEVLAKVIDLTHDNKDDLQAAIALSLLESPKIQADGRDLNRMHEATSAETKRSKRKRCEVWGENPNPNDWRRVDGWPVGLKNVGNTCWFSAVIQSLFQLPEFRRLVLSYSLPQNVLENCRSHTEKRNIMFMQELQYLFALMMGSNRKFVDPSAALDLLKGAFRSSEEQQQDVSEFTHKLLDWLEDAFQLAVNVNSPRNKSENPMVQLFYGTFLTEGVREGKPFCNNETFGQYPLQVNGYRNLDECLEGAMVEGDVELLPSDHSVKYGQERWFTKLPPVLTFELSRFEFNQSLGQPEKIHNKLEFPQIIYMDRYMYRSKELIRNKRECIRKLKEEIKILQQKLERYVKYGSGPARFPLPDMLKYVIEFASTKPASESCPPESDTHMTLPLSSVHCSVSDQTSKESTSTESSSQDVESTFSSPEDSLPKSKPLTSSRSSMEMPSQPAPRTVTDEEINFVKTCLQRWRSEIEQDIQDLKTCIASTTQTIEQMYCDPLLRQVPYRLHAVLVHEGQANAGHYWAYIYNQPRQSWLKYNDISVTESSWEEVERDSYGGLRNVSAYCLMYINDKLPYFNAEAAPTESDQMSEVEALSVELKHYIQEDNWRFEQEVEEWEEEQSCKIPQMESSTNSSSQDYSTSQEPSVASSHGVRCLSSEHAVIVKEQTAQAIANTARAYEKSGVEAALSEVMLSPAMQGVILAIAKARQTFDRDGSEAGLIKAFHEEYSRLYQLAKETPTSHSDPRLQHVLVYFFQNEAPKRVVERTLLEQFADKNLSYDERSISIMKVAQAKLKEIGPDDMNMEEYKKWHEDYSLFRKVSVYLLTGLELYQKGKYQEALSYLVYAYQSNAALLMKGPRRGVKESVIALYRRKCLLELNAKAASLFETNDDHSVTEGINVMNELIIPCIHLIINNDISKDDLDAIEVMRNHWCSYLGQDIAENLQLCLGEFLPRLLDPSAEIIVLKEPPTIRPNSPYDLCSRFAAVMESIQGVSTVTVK
How it was run: as §1

Measured: log2 ratio of Biotin-Ahx-Ub-VS probe labelling

Cc1cccc(C)c1NC(=O)CCl
inactive: USP19 -0.0774 | USP22 0.0867 | USP24 -0.266 | USP25 -0.436 | USP28 -0.794
